From ChEMBL document CHEMBL1961873, “Compounds: GSK PKIS; Assays: Nanosyn kinase panel” (2012)

Assays:
[1] = target: Serine/threonine-protein kinase pim-2 (Homo sapiens) (UniProt Q9P1W9); conditions: at 1 µM;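 note: each value is a mean of the inhibition measurements against the kinase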
[2] = target: Serine/threonine-protein kinase pim-3 (Homo sapiens) (UniProt Q86V86); conditions: at 0.1 µM
[3] = target: Serine/threonine-protein kinase pim-3 (Homo sapiens) (UniProt Q86V86); conditions: at 1 µM
[4] = target: T1, MAP kinase-activated protein kinase 5 (Homo sapiens) (UniProt Q8IW41); conditions: at 0.1 µM
T1 sequence (whole entry): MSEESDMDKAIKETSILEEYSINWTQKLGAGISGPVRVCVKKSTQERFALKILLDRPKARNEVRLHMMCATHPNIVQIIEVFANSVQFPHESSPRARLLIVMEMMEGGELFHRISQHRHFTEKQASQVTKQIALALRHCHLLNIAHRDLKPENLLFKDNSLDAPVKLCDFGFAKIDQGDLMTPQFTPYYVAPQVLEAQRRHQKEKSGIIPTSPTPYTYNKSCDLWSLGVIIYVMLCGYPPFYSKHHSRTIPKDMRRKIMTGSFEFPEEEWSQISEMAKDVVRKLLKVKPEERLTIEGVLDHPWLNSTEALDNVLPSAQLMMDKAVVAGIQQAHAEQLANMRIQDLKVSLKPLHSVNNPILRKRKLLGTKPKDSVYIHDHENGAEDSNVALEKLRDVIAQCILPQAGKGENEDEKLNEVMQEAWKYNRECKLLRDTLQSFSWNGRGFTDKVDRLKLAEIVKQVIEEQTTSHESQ

[5] = target: T1, MAP kinase-activated protein kinase 5 (Homo sapiens); conditions: at 1 µM
[6] = target: Serine/threonine-protein kinase SIK1 (Homo sapiens) (UniProt P57059); conditions: at 0.1 µM
Sequence of Serine/threonine-protein kinase SIK1 (Homo sapiens) (P57059 whole entry): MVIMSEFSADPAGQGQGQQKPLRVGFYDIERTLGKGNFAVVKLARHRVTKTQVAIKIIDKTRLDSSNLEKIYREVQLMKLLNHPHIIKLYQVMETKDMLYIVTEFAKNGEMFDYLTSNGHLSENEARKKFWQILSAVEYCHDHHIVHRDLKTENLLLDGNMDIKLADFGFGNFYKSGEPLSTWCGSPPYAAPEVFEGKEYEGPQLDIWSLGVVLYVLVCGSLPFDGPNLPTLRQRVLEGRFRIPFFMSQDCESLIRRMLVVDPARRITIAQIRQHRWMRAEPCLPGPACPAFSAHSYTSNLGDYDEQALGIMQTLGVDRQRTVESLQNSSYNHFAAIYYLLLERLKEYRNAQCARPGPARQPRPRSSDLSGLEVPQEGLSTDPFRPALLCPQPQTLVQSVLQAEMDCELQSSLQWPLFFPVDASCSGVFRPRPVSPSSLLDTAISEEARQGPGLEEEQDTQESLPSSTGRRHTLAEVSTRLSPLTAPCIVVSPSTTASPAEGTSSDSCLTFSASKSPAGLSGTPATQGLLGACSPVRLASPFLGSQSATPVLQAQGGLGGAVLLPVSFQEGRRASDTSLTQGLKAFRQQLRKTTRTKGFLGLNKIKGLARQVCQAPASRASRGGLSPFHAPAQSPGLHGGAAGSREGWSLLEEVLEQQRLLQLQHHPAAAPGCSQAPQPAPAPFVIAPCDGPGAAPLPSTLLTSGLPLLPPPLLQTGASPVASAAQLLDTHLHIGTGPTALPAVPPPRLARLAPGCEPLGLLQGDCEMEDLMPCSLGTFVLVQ

[7] = target: Serine/threonine-protein kinase SIK1 (Homo sapiens) (UniProt P57059); conditions: at 1 µM
[8] = target: Serine/threonine-protein kinase SIK2 (Homo sapiens) (UniProt Q9H0K1); conditions: at 0.1 µM
Sequence of Serine/threonine-protein kinase SIK2 (Homo sapiens) (Q9H0K1 whole entry, looked up): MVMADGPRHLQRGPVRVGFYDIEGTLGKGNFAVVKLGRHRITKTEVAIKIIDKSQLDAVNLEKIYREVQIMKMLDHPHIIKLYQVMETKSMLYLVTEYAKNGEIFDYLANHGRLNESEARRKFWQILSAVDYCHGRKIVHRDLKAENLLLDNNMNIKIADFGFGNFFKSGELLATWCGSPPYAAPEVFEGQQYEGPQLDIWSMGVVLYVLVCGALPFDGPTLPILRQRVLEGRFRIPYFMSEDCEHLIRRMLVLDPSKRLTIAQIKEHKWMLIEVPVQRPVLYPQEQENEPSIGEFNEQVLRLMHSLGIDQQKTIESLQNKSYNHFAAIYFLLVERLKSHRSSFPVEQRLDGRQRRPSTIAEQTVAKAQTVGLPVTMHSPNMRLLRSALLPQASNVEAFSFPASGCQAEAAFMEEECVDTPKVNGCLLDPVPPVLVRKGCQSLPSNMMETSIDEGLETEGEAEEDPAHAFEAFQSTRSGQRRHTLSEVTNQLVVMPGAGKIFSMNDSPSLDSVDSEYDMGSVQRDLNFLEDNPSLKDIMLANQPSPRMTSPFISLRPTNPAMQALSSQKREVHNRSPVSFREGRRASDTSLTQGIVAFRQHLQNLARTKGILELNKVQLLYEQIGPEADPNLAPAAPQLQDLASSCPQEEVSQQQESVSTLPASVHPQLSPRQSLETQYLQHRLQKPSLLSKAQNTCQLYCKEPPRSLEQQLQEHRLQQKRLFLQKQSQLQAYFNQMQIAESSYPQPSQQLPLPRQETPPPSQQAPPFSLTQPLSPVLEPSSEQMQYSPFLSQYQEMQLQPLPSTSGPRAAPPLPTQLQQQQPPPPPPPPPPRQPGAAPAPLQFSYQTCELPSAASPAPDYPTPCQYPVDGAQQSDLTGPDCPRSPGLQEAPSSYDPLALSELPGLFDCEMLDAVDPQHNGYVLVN

[9] = target: Serine/threonine-protein kinase SIK2 (Homo sapiens) (UniProt Q9H0K1); conditions: at 1 µM
[10] = target: T2, Serine/threonine-protein kinase TBK1 (Homo sapiens) (UniProt Q9UHD2); conditions: at 0.1 µM
T2 sequence (whole entry): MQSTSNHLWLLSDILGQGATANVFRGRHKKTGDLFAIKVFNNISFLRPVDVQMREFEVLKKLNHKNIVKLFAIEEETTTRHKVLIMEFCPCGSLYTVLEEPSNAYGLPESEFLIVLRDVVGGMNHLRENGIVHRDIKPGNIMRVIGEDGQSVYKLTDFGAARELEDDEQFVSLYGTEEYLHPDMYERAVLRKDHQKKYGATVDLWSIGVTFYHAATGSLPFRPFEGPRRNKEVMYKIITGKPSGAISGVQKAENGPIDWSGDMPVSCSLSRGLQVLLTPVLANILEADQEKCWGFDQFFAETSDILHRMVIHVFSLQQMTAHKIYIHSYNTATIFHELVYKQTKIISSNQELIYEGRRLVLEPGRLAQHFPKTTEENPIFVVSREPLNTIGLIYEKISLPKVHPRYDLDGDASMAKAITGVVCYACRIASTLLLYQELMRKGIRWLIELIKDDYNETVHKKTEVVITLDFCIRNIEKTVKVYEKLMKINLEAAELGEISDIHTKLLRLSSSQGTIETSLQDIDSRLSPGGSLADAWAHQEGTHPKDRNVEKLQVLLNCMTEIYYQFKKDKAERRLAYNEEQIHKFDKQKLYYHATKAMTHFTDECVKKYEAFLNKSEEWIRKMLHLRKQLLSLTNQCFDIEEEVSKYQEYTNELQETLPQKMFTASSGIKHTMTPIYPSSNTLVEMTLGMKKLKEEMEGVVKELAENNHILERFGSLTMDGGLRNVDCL

[11] = target: T2, Serine/threonine-protein kinase TBK1 (Homo sapiens); conditions: at 1 µM
[12] = target: T3, Testis-specific serine/threonine-protein kinase 1 (Homo sapiens) (UniProt Q9BXA7); conditions: at 0.1 µM
T3 sequence (whole entry): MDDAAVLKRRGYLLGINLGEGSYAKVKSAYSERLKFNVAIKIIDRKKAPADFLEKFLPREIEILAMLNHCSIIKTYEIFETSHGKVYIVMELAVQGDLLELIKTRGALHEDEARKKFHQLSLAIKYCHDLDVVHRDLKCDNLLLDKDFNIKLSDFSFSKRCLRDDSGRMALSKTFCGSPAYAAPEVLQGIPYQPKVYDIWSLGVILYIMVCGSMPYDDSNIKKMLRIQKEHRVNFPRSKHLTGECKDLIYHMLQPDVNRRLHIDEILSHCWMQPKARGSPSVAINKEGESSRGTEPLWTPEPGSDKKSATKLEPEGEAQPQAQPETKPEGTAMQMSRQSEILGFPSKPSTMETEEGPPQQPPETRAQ

[13] = target: T3, Testis-specific serine/threonine-protein kinase 1 (Homo sapiens); conditions: at 1 µM
[14] = target: T4, Testis-specific serine/threonine-protein kinase 2 (Homo sapiens) (UniProt Q96PF2); conditions: at 0.1 µM
T4 sequence (whole entry): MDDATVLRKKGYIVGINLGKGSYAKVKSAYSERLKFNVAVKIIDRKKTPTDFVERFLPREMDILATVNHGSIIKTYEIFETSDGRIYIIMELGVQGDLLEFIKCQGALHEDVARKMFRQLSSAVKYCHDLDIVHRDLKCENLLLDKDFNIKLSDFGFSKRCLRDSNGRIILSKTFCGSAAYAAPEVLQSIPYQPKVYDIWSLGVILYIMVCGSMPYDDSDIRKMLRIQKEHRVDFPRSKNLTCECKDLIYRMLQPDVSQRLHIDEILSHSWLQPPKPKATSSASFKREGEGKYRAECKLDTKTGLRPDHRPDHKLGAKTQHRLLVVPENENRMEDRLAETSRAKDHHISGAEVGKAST

[15] = target: T4, Testis-specific serine/threonine-protein kinase 2 (Homo sapiens); conditions: at 1 µM
[16] = target: Casein kinase I isoform alpha (Homo sapiens) (UniProt P48729); conditions: at 0.1 µM
Sequence of Casein kinase I isoform alpha (Homo sapiens) (P48729 2-337 limits assumed): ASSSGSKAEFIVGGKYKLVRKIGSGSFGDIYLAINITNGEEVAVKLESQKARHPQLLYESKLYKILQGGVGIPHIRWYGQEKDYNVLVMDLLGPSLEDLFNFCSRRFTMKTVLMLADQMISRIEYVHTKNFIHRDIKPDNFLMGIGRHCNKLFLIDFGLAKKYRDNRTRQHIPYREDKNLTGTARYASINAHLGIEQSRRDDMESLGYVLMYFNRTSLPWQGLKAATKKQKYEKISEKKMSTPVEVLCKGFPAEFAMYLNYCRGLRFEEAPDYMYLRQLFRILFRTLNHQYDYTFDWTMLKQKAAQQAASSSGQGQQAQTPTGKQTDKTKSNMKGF

[17] = target: Casein kinase I isoform alpha (Homo sapiens) (UniProt P48729); conditions: at 1 µM
[18] = target: Casein kinase I isoform gamma-1 (Homo sapiens) (UniProt Q9HCP0); conditions: at 0.1 µM
Sequence of Casein kinase I isoform gamma-1 (Homo sapiens) (Q9HCP0 whole entry, looked up, canonical isoform): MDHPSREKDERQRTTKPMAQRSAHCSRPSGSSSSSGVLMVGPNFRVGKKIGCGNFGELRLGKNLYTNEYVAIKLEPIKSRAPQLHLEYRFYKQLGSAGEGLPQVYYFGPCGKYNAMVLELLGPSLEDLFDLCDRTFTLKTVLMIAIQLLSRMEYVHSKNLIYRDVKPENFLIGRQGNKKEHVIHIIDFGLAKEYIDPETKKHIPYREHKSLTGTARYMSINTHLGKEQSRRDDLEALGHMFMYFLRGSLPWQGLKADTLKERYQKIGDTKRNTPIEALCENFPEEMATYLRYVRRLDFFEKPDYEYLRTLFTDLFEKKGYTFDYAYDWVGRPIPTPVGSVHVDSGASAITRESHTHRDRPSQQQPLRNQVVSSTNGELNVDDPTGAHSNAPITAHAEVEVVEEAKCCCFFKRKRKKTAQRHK

[19] = target: Casein kinase I isoform gamma-1 (Homo sapiens) (UniProt Q9HCP0); conditions: at 1 µM
[20] = target: Casein kinase I isoform gamma-2 (Homo sapiens) (UniProt P78368); conditions: at 0.1 µM;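 note: values are mean inhibition figures reported as part of the GSK PKIS dataset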
Sequence of Casein kinase I isoform gamma-2 (Homo sapiens) (P78368 whole entry, looked up, canonical isoform): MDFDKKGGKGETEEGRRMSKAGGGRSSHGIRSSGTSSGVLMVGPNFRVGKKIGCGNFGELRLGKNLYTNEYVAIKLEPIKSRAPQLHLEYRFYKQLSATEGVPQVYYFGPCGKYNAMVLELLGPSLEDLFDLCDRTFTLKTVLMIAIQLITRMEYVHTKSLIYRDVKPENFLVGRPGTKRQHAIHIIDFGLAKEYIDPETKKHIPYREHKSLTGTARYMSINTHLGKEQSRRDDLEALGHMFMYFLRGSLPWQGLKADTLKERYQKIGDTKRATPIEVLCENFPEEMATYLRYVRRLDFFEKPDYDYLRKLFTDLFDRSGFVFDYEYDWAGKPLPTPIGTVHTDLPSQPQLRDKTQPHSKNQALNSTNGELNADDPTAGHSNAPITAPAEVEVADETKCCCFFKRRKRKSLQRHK

Sequence of Serine/threonine-protein kinase pim-2 (Homo sapiens) (Q9P1W9 whole entry, looked up): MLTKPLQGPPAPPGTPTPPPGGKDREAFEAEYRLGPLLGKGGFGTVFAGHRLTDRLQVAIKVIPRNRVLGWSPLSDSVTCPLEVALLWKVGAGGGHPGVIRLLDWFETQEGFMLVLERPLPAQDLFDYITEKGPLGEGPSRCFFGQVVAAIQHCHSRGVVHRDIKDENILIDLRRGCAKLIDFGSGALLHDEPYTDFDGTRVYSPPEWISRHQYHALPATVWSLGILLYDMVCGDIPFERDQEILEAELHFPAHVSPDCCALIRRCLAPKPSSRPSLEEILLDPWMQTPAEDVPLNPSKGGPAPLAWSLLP

SMILES	inhibition [1] [%]	inhibition [2] [%]	inhibition [3] [%]	inhibition [4] [%]	inhibition [5] [%]	inhibition [6] [%]	inhibition [7] [%]	inhibition [8] [%]	inhibition [9] [%]	inhibition [10] [%]	inhibition [11] [%]	inhibition [12] [%]	inhibition [13] [%]	inhibition [14] [%]	inhibition [15] [%]	inhibition [16] [%]	inhibition [17] [%]	inhibition [18] [%]	inhibition [19] [%]	inhibition [20] [%]
COc1cccc(-n2ncc3c(N/N=C/c4cccc(F)c4)ncnc32)c1	-2.82	-0.58	-0.78	0.63	0.71	5.56	11.9	5.11	14.4	1.92	5.66	2.14	2.06	0.63	0.82	2.35	2.18	-1.45	-0.75	-1.9
CCCN1CCC=C(c2ccc(Nc3nc(Nc4ccccc4C(N)=O)c4cc[nH]c4n3)c(C)c2)C1	4.08	2.03	12.5	1.79	5.7	5.62	9.29	2.87	8.52	3.95	9.03	29.9	76.7	7.28	37.6	8.97	47.6	22.5	59.8	31.1
NS(=O)(=O)c1cccc(-c2ccc3c(NC(=O)C4CC4)n[nH]c3c2)c1	0.35	-1.61	1.3	-0.5	0.65	-8.4	-0.1	-0.65	-7.23	0.24	0.44	-0.2	-0.47	-0.61	-0.16	4.11	4.53	-0.89	0.05	-0.75
Fc1cccc(COc2ccc(Nc3ncnc4cc(-c5ccc[nH]5)sc34)cc2Cl)c1	-2.72	-0.5	1.49	0.74	0.9	3.04	8.63	3.89	7.67	2.35	3.65	2.48	2.76	1.09	2.13	0.63	0.84	-1.43	-0.95	-1.97
Cc1cc(O)cc(C)c1/C=C/c1cncc(-c2nn[nH]n2)c1	-2.91	-1.97	-0.67	1.58	1.02	56.2	94.7	6.01	53.7	1.57	5.41	2.79	2.61	1.18	0.73	7.75	10.6	1.82	3.8	0.59
CCn1c(-c2nonc2N)nc2cnc(Oc3cccc(NC(=O)c4ccc(OCCN5CCOCC5)cc4)c3)cc21	0.68	-1.8	2.09	0.82	1.44	4.8	10.1	8.55	13.8	0.71	7.42	24.3	72.8	2.29	3.44	0.67	1.31	3.07	2.93	2.55
NC(=O)c1ccc(-c2nc(-c3ccccn3)c(-c3ccc4c(c3)OCO4)[nH]2)cc1	0.78	0.11	0.3	0.77	1.22	3.17	5.25	7.51	11.6	2.24	2.25	2.68	0.88	1.76	0.84	13.1	48.5	1.97	4.22	1.5
Nc1ncnc2occ(-c3ccc(NC(=O)Nc4cccc(C(F)(F)F)c4)cc3)c12	0.72	0.78	0.9	1.67	1.36	-0.49	9.69	4.8	3.6	3.95	4.59	4.54	4.9	1.47	2.55	3.35	5.6	5.08	10.1	4.03
Cc1cccc(-c2n[nH]cc2-c2ccc3ncccc3n2)n1	-0.16	-1.47	-1.14	0.08	0.05	-0.73	3.97	3.18	13.8	-2.48	-2.11	0.8	0.75	-0.09	1.08	1.85	1.42	0.4	1.1	0.55
CN1CCC(C(=O)Nc2n[nH]c3nnc(-c4ccccc4)cc23)CC1	1.49	-0.11	3.84	1.41	3.73	7.3	7.57	6.82	8.16	2.09	3.05	5.87	6.95	3.85	6.08	2.13	4	5.08	5.43	3.51
O=C(Nc1n[nH]c2nc(-c3ccco3)c(Br)cc12)C1CC1	0.42	-1.42	-2.95	0.87	0.07	2.49	5.66	3.56	5	6.52	4.8	4.63	1.5	-0.36	-1.08	1.36	3.16	3.71	2.78	2.3
CS(=O)(=O)CCNCc1ccc(-c2ccc3ncnc(Nc4ccc(OCc5cccc(F)c5)c(C(F)(F)F)c4)c3c2)o1	0.66	0.74	0.16	1.63	2.16	0.39	9.67	2.19	10.8	1.68	4.04	4.81	5.61	2.88	3.87	1.94	2.33	3.11	4.58	2.69
Fc1cccc(COc2ccc(Nc3ncnc4sc(-c5cccs5)cc34)cc2Cl)c1	1.54	0.47	1.27	0.51	0.8	0.72	7.28	2.25	-2.41	0.83	2.3	0.6	1.28	0.22	0	-0.37	2.33	0.39	-0.08	0.42
